KB-3-1 cytotox: KB-3-1 parental cell cytotoxicity | KB-3-1 viability, CellTiter-Glo ATP luminescence, 72 h | Potency, µM (highest dose often 46.1 µM), hits mostly cytotoxic | hit rate 1.4% among 400,000; also: nearly all actives have a fitted effect of over 60% in size
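Parental KB-3-1 adenocarcinoma cells in phenol-red-free DMEM with 10% FBS were pin-treated with compounds at several concentrations, incubated 72 h at 37 °C, and viability read by CellTiter-Glo luminescence; concentration-effect curves were fitted after normalization.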
HT1080NT lethal: kills 2HG-producing HT-1080-NT fibrosarcoma cells | Potency, µM (series often up to 46.1 µM), without a hit: top-dose activity, negative = less viability, most hits filed as cytotoxic | AID 686970 | hit rate 1.6% among 360,000 | HT-1080-NT fibrosarcoma viability, CellTiter-Glo ATP luminescence, 48 h;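 also: NT is the 2HG producing partner of a matched IDH1 knockdown line; 0% = DMSO-treated cells and -100% = media-only wells without cells; nearly all actives have a fitted effect of over 55% in size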
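Read-out is CellTiter-Glo luminescence after 10 minutes at room temperature, following 48 hours' compound treatment of HT-1080-NT cells (750 cells/well, RPMI, 5% FBS, 37 degrees C).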
TDP1 cell CPT: DT40-hTDP1 cell growth loss with CPT; chicken DT40 Tdp1-/-;hTDP1 cells + 20 nM CPT, ATP luminescence, 48 h; Potency, µM (titrated, usually from 46.2 µM), without a hit: top-dose activity change, negative = growth inhibition, actives largely listed as inhibitors; hit rate 12% among 420,000; also: nearly all actives have a fitted effect of over 55% in size
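Cell growth measured by CellTiter-Glo luminescence after a minimum 48 h, 37 C compound exposure with 20 nM CPT in Tdp1-knockout DT40 cells stably expressing hTDP1, seeded 400/well; qHTS titration format.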
KB-V1 cytotox: kills drug-selected multidrug resistant KB-V1 cells; KB-V1 MDR cells viability, CellTiter-Glo, 72 h; Potency, µM (highest dose often 46.1 µM), usual class: cytotoxic; hit rate 3.4% among 400,000; also: nearly all actives have a fitted effect of over 60% in size
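qHTS viability screen in drug-selected KB-V1 MDR cells: 72 h compound treatment at 37 degrees C, ATP luminescence end point.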
TDP1 cell noCPT: qHTS for Inhibitors of human tyrosyl-DNA phosphodiesterase 1 (TDP1): qHTS in cells in absence of CPT; hit rate 15% among 420,000; Potency, µM (highest dose often 46.2 µM), for the others: at the highest dose activity change, negative = growth inhibition, actives largely listed as inhibitors; DT40 Tdp1-/- hTDP1 cells, no CPT, ATP luminescence, 48 h; also: nearly all actives have a fitted effect of over 55% in size
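Growth of hTDP1-complemented DT40 Tdp1-knockout cells is measured by ATP luminescence after at least 48 hr compound exposure at 37 °C, with DMSO substituting for the 20 nM CPT used in the parallel screen.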
HT1080 IDH1KD tx: toxicity to HT-1080 IDH1 knockdown cells (counter line); HT-1080 IDH1 knockdown viability, ATP luminescence, 48 h; Potency, µM (highest dose often 46.1 µM), inactives show at the highest dose activity, negative = toxicity, usual class: cytotoxic; hit rate 2% among 360,000;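 also: 0% = DMSO wells and -100% = cell-free medium wells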
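HT-1080-IDH1KD cells (IDH1 knocked down), 750/well in RPMI with 5% FBS, treated with compound 48 h at 37 degrees C. Viability by CellTiter-Glo luminescence, normalised to DMSO and no-cell wells; concentration-response curves classed.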
An asterisk follows results filed as active; i = inactive; ? = inconclusive; nt = no result given. Hits are enriched below; roughly 19% of the tested compounds scored in any of these assays. Calls follow the shape of the dose curve; as a rule, active = well fitted curve in the direction sought with a large enough effect; inconclusive = small, poorly fitted or top-dose-only effect, or another doubt; inactive = no such curve, though single readings can be large; an effect the other way counts as inactive or inconclusive. Unless noted, % is scaled to controls: 0 for no effect and ±100 for the full control effect; potency is read from the fitted curve at half-maximal effect.

SMILES | KB-3-1 cytotox | HT1080NT lethal | TDP1 cell CPT | KB-V1 cytotox | TDP1 cell noCPT | HT1080 IDH1KD tx
Cc1ccc2oc(-c3cc(NC(=O)Cc4ccccc4)ccc3Cl)nc2c1 | i | nt | ? | i | ? | nt
O=C(CCCN1CCC(C(O)c2ccc(F)cc2)CC1)c1ccc(F)cc1 (centres undefined) | nt | nt | -28.8% | nt | ? | nt
Cc1cccc(Nc2c([N+](=O)[O-])c(=O)oc3ccccc23)c1 | i | -6.2% | -13.1% | i | -21.8% | -20.3%
COc1ccc(CNC(=O)c2cc3c(=O)n(Cc4cccs4)ccc3nc2C)cc1 | 18.4µM* | nt | ? | i | -27.7% | nt
O=C(Nc1ccn(CCCNCC2CCCCC2)c(=O)n1)OCc1ccccc1 | i | -14.6% | ? | i | ? | -1.1%
COc1cc(SC)ccc1C(=O)Nc1cccc(S(=O)(=O)NC2=NCCC2)c1 | i | 1.7% | -25.5% | i | -14.5% | -1.1%
CCOc1ccccc1NC(=O)c1ccc(Cl)c(NC(=O)CC(c2ccccc2)c2ccccc2)c1 | i | -15.8% | 18.4µM* | ? | ? | -16.1%
Cc1cccc(CN(Nc2ccccc2)c2ccccc2)n1 | i | -0.6% | 22.7% | ? | ? | -8.5%
CCOc1ccc(NC(=O)c2oc3ccccc3c2NC(=O)c2c(F)cccc2F)cc1 | i | nt | ? | i | ? | nt
CCOC(=O)c1cn2nc(Oc3ccc(OC)cc3)ccc2n1 | i | 7.2% | ? | i | 6.51µM* | 15.0%
O=C(NCCO)c1cccc2c1C(=O)c1ccccc1-2 | i | 13.8% | -25.0% | i | ? | 25.1%
Cc1nc(Nc2nc(-c3ccccc3)cc(=O)[nH]2)nc2ccccc12 | ? | ? | 20.6µM* | ? | 16.4µM* | 18.4µM*
COc1ccccc1CCn1c(=O)c(CCc2ccccc2)nc2cncnc21 | nt | nt | 2.1% | nt | 1.6% | nt
Fc1cccc(F)c1/C=N/NC(=S)Nc1cccnc1 | i | 8.5% | ? | i | -11.0% | 6.9%
O=C(N/N=C/c1ccc(-c2ccccc2[N+](=O)[O-])o1)c1cncc(Br)c1 | i | -2.3% | ? | i | ? | -13.4%
CCC(C)[C@H]1CNCCN1CCCc1cc(OC)c(OC)c(OC)c1 (some centres undefined) | i | 7.5% | 5.7% | i | 3.2% | 7.3%
O=C(c1ccc(N2CCCC2)c([N+](=O)[O-])c1)N1CCc2ccccc2C1 | ? | -7.0% | 16.4µM* | 2.59µM* | 29.1µM* | -11.3%
Cc1ccc2c(c1)-c1nc(-c3ccc4c(c3)NC(=O)CO4)cc(-c3ccc(F)cc3)c1CO2 | i | nt | 5.8µM* | i | 4.61µM* | nt
O=C(NCC1CC1)C1(C(F)(F)F)CC(CCc2ccccc2)CCCO1 (centres undefined) | i | -17.3% | 20.6µM* | i | 20.6µM* | -7.4%
O=C(NCCCN1CCN(c2ccccc2F)CC1)C1CCN(S(=O)(=O)N2CCOCC2)CC1 | i | 2.3% | 6.7% | i | 3.7% | 2.0%
CN(C)c1ccc(N=Cc2nc(-c3ccccc3)oc2OC(=O)c2cccc(Br)c2)cc1 | i | 16.6% | ? | i | 16.4µM* | 9.1%
COc1c(Cl)cc(C(=O)O)cc1Cl | i | -0.1% | -1.2% | i | -4.0% | -4.9%
Cc1cc(Cl)ccc1NS(=O)(=O)c1ccc2c(c1)CCN2S(C)(=O)=O | i | nt | ? | i | 20.6µM* | nt
COc1cccc(CNC(=O)CSc2c3c(nc4ccc(Cl)cc24)CCCC3)c1OC | nt | nt | 7.31µM* | nt | 9.2µM* | nt
COc1ccccc1CCn1c(=O)c(-c2cc(F)cc(F)c2)nc2cncnc21 | nt | nt | -8.6% | nt | -3.5% | nt
SMILES | KB-3-1 cytotox | HT1080NT lethal | TDP1 cell CPT | KB-V1 cytotox | TDP1 cell noCPT | HT1080 IDH1KD tx
CCC(C)NC(=O)Cn1c(=O)n(-c2cc(OC)cc(OC)c2)c(=O)c2ccccc21 (centres undefined) | i | nt | -0.2% | ? | -10.9% | nt
Cc1ccccc1Cn1c(=O)n(Cc2ccc(Cl)cc2)c(=O)c2cccnc21 | i | nt | 14.6µM* | i | 16.4µM* | nt
CCN(CC)CCCNC(=O)c1c(C)oc2ncn(CC(C)C)c(=O)c12 | i | nt | 8.1% | i | -4.1% | nt
CCCCc1c(-c2ccccc2)ncn1CCc1ccccc1OC | ? | ? | ? | 10.3µM* | 16.4µM* | ?
Cc1cccc(OCC(=O)N2CCc3ccccc3C2)c1C | i | -3.5% | ? | i | ? | -10.1%
CN(C)c1ccc(C(CNS(=O)(=O)c2ccc3ccccc3c2)c2c[nH]c3ccccc23)cc1 (centres undefined) | i | -1.8% | ? | 14.6µM* | ? | 0.2%
CCOc1ccc(-n2c(C)nc3c(cnn3-c3ccc(Cl)cc3)c2=O)cc1 | i | 9.2% | -11.9% | i | -21.2% | 6.0%
COCCN(Cc1cc2cc3c(cc2nc1Cl)OCO3)C(=O)Nc1ccc(OC)cc1 | ? | 7.7% | ? | ? | 10.3µM* | 9.5%
CCn1c(=N)n(CC(=O)c2ccc(OC)cc2)c2ccccc21 | i | -6.8% | ? | i | ? | -13.6%
CCN(CC)C(=O)CSc1nnc2nnc3cc(C)ccc3n12 | i | 3.8% | 8.2% | 20.6µM* | -4.3% | -6.0%
COc1cc2c(cc1OC)C(c1ccccc1N)=NCC2 | i | 0.5% | ? | i | 20.6µM* | -1.6%
COc1ccc(C(=O)N/N=C/c2cc3ccccc3[nH]c2=O)cc1 | i | -19.6% | -18.5% | i | 7.0% | 7.5%
O=C(Nc1cccc(-c2cnc3ccccc3n2)c1)c1ccncc1 | i | -2.1% | ? | i | 5.8µM* | ?
COc1ccc(CC(=O)N(Cc2ccccc2)c2ccccc2)cc1S(=O)(=O)N1CCOCC1 | i | -3.2% | 16.4µM* | ? | 14.6µM* | 1.1%
CCC(C(=O)Nc1cc(Cl)ccc1OC)n1nc(-c2ccccc2)ccc1=O (centres undefined) | ? | nt | ? | i | ? | nt
CNC(=O)C1CCN(S(=O)(=O)c2c(C)noc2/C=C/c2cccc(OC)c2)CC1 | i | -2.4% | 2.5% | i | -14.8% | -3.8%
COc1ccc(S(=O)(=O)Cc2ccc(C(=O)NCc3ccco3)o2)cc1 | i | 2.0% | -13.8% | i | -6.7% | 4.1%
Cc1ccc(NC(=O)C(=O)NCC(c2ccc3c(c2)OCO3)N2CCN(C)CC2)c(C)c1 (centres undefined) | i | nt | ? | i | ? | nt
COc1ccc(Cl)cc1-n1cc(-c2ccccc2)nc1SCC(=O)Nc1ccc(C)cc1 | i | nt | ? | i | 18.4µM* | nt

Screening data from PubChem BioAssay.
